Holding throughout (test): NCI-60 one-dose screen, 48 h (100 = growth as untreated, 0 = no growth, -100 = all killed)
What all share (settings): 10 µM unless noted

For assay [1], the system named is NCI-H23 lung.
In assay [2] the test system is NCI-H226 lung.
The test system of assay [3] is NCI-H322M lung.
In assay [4] the test system is HOP-62 NSCLC.
Assay [5] relates to NCI-H460 lung.
Assay [6] concerns HOP-92 NSCLC.
The test system of assay [7] is NCI-H522 lung.
The test system of assay [8] is A549/ATCC NSCLC.
In assay [9] the test system is 786-0 renal.
Assay [10] has as its system COLO 205 colon.
In assay [11] the test system is DU-145 prostate.
The test system of assay [12] is K-562 leukemia.
For assay [13], the system named is MALME-3M melanoma.
Assay [14] deals with MDA-MB-231 breast.
Assay [15] has as its system RXF 393 renal.
For assay [16], the system named is SF-268 CNS.
For assay [17], the system named is SF-295 CNS.
Assay [18] relates to SF-539 CNS.
Assay [19] deals with UACC-257 melanoma.
For assay [20], the system named is M14 melanoma.

We go through seven compounds from PubChem BioAssay (NCI).

Compounds without any hit were thinned out: in the full panel of roughly 83,000, 20% have a hit.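 A percent growth of 40 corresponds to 60% growth inhibition; 0 means no net growth; -100 means all cells died. Active threshold: below 10.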 Values without a mark were called inactive. Active and inactive are the calls of the source.

Consider `COC(=O)[C@H](Cc1ccccc1)NC(=O)[C@@H](OC)[C@@H]1Cc2cc3cc(OC4CC(OC5CC(O)C(O)C(C)O5)C(O)C(C)O4)c(C)c(O)c3c(O)c2C(=O)[C@H]1OC1CC(OC2CC(OC3CC(C)(O)C(O)C(C)O3)C(O)C(C)O2)C(O)C(C)O1` (stereo not given in full), for which the growth in assay [1] is -28.5% (active); in assay [2], -33% (active); in [3] it was 7.54% (active); in [4], 4.37% (active); in assay [5], 4.92% (active); in assay [6], -17.5% (active). Besides, the growth was -30.7% (active) in assay [7]; 6.81% (active) in assay [8]; 0.647% (active) in [9]; -36.7% (active) in [10]; 11.8% in assay [11]; 5.63% (active) in assay [12]. Besides, the growth in assay [13] is -54.8% (active); in assay [14], -8.99% (active); in [15] it was -75% (active); in assay [16], -2% (active); in assay [17], -9.46% (active); in [18] it was -35.7% (active). The growth is -16.2% (active) in assay [19] and -60.8% (active) in assay [20].

Consider `C[C@H](NC(=O)c1c(N)nn2cccnc12)c1cc2cccc(C#Cc3cnn(C)c3)c2c(=O)n1-c1ccccc1`, for which the growth in assay [1] was 40.9%; in assay [2], 70.3%; in [3], 53.6%; in assay [4] it was 11.8%; in assay [5] it was 30.4%; in assay [6] it was 9.5% (active). For the same compound, the growth in assay [7] was 14.1%; in [8], 20.3%; in assay [9], 19.1%; in assay [10] it was -11.7% (active); in assay [11], 34.6%; in [12], 17.4%. In addition, the growth in assay [13] is 50.1%; in assay [14], 37.8%; in [15] it was -16% (active); in [16], 25.3%; in assay [17], 11.6%; in [18], 21.7%. Also, the growth in assay [19] is 39.1%; in assay [20] it was 29.5%.

`O=C(Nc1cnn2ccc(N3CCC[C@@H]3c3cc(F)ccc3F)nc12)N1CC[C@H](O)C1`: the growth in [1] is 87.8%; in [2] it was 93.8%; in [3] it was 104%; in [4], 71.8%; in [5], 84.1%; in assay [6], 89.5%. The growth in [7] is 70.5%; in [8] it was 72.4%; in assay [9] it was 91%; in [10], 71.6%; in [11], 110%; in assay [12], 74.8%. In addition, the growth in assay [13] was 114%; in [14] it was 88.2%; in assay [15], 80.7%; in assay [16] it was 91%; in assay [17] it was 96.9%; in [18] it was 77.4%. In addition, the growth is 70.8% in assay [19] and 81.5% in assay [20].

Consider `COCCOc1cnc2ccn([C@H](C)c3nnc4c(F)cc(-c5cnn(C)c5)cn34)c(=O)c2c1`, for which the growth in assay [1] is 51.1%; in assay [2], 68.8%; in assay [3], 59.2%; in assay [4] it was 89.2%; in assay [5], 75.6%; in [6] it was 85.3%. In addition, the growth in assay [7] is 87.7%; in assay [8] it was 65.7%; in assay [9] it was 108%; in assay [10] it was 106%; in [11], 91.2%; in assay [12], 96.8%. Besides, the growth was 9.06% (active) in assay [13]; 63.9% in assay [14]; 81.2% in assay [15]; 85.9% in assay [16]; 67.4% in [17]; 99.1% in assay [18]. Besides, the growth in [19] is 69.1%; in [20], 91.6%.

`C=CC(=O)N1CCC[C@H](n2c(=O)n(-c3ccc(Oc4ccccc4)cc3)c3c(N)ncnc32)C1`: the growth was 92.7% in assay [1]; 79.1% in [2]; 19.3% in assay [3]; 82.8% in assay [4]; 96.2% in [5]; 85.7% in assay [6]. The growth was 11.3% in assay [7]; 58.3% in [8]; 85.3% in [9]; 93.1% in assay [10]; 62.4% in assay [11]; 66.7% in assay [12]. The growth in assay [13] was 98.2%; in [14] it was 99.6%; in assay [15] it was 84.8%; in assay [16] it was 71.6%; in [17], 98.4%; in assay [18], 104%. In addition, the growth in assay [19] was 62.9%; in assay [20], 84.1%.

Turning to `C1=C\COCc2cc(ccc2OCCN2CCCC2)Nc2nccc(n2)-c2cccc(c2)COC/1`, the growth in [1] was -17.3% (active); in assay [2], -64.9% (active); in assay [3] it was -8.53% (active); in [4], -18.1% (active); in assay [5] it was -34.5% (active); in assay [6], -0.764% (active). The growth in assay [7] is -58.1% (active); in assay [8], -17.3% (active); in assay [9] it was 1.51% (active); in [10], -82% (active); in assay [11], 13.7%; in assay [12], 1.93% (active). Also, the growth in assay [13] was -79.3% (active); in assay [14], -1.88% (active); in [15] it was -74.8% (active); in [16] it was -0.949% (active); in assay [17], -33.8% (active); in assay [18], -83.7% (active). The growth is -75.1% (active) in assay [19] and -59.4% (active) in assay [20].

For `C/C(=C(/c1ccc(Cl)cc1)c1ccc(OCCN2CCCC2)cc1)c1ccccc1`, the growth in assay [1] was 71.2%; in assay [2], 83.3%; in assay [3] it was 82.5%; in assay [4], 90%; in assay [5], 41.5%; in assay [6], 84.2%. Also, the growth in assay [7] is 58.9%; in assay [8], 66.7%; in [9], 75.2%; in assay [10] it was 24.3%; in [11], 86.4%; in assay [12] it was 6.72% (active). For the same compound, the growth in assay [13] is 62.4%; in assay [14] it was 61.3%; in assay [15], 66.6%; in assay [16] it was 87.9%; in [17], 77.5%; in assay [18], 58.8%. Further, the growth in assay [19] is 44.7%; in assay [20] it was 28.3%.
